# PubChem BioAssay (NCATS)
# Inconclusive results are not listed. Active and inactive are the calls of the source. Unless noted, calls come from the whole dose curve; as a rule, active = well fitted cell-killing curve with a large enough effect; inconclusive = small, poorly fitted or top-dose-only effect, or effect the other way; inactive = no such curve, though single readings can be large or run the other way.
# What was measured:
# [1] = Quantitative High-Throughput drug screen in 47 multiple myeloma cell lines against the NCATS MIPE library collection: KMS28PE_JCRB cell viability assay (AID 1918983); note: potency is the fitted concentration of half-maximal effect; nearly all actives have a fitted effect of over 35% in size
# Procedure, shortened: (§1)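 500 cells/well; MIPE 4.0 drugs pin-transferred; 48 h, 37C, 5% CO2. CellTiter-Glo, 5 min RT, luminescence. Controls: DMSO 100%, media 0%.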
# [2] = Quantitative High-Throughput drug screen in 47 multiple myeloma cell lines against the NCATS MIPE library collection: L363_DSMZ cell viability assay (AID 1918984); note: potency is the fitted concentration of half-maximal effect; nearly all actives have a fitted effect of over 40% in size
# Procedure, shortened: as §1
# [3] = Quantitative High-Throughput drug screen in 47 multiple myeloma cell lines against the NCATS MIPE library collection: KMS34_JCRB cell viability assay (AID 1918985); note: nearly all actives have a fitted effect of over 40% in size; note: potency is the fitted concentration of half-maximal effect
# Procedure, shortened: as §1
# [4] = Quantitative High-Throughput drug screen in 47 multiple myeloma cell lines against the NCATS MIPE library collection: OCIMY7_PLB cell viability assay (AID 1918987); note: potency is the fitted concentration of half-maximal effect; nearly all actives have a fitted effect of over 65% in size
# Procedure, shortened: as §1
# [5] = Quantitative High-Throughput drug screen in 47 multiple myeloma cell lines against the NCATS MIPE library collection: OCIMY5_PLB cell viability assay (AID 1918988); note: potency is the fitted concentration of half-maximal effect; nearly all actives have a fitted effect of over 65% in size
# Procedure, shortened: as §1
# [6] = Quantitative High-Throughput drug screen in 47 multiple myeloma cell lines against the NCATS MIPE library collection: OPM1_PLB cell viability assay (AID 1918989); note: potency is the fitted concentration of half-maximal effect; nearly all actives have a fitted effect of over 40% in size
# Procedure, shortened: as §1
# [7] = Quantitative High-Throughput drug screen in 47 multiple myeloma cell lines against the NCATS MIPE library collection: U266_ATCC cell viability assay (AID 1919864); note: potency is the fitted concentration of half-maximal effect; nearly all actives have a fitted effect of over 35% in size
# Procedure, shortened: as §1
# [8] = Quantitative High-Throughput drug screen in 47 multiple myeloma cell lines against the NCATS MIPE library collection: XG6_PLB cell viability assay (AID 1919865); note: potency is the fitted concentration of half-maximal effect; nearly all actives have a fitted effect of over 40% in size
# Procedure, shortened: as §1
# [9] = Quantitative High-Throughput drug screen in 47 multiple myeloma cell lines against the NCATS MIPE library collection: XG1_PLB cell viability assay (AID 1919866); note: potency is the fitted concentration of half-maximal effect; nearly all actives have a fitted effect of over 35% in size
# Procedure, shortened: as §1
# [10] = Quantitative High-Throughput drug screen in 47 multiple myeloma cell lines against the NCATS MIPE library collection: VP6_DJ cell viability assay (AID 1919867)
# Procedure, shortened: as §1
# [11] = Quantitative High-Throughput drug screen in 47 multiple myeloma cell lines against the NCATS MIPE library collection: PE2_PLB cell viability assay (AID 1919869); note: potency is the fitted concentration of half-maximal effect; nearly all actives have a fitted effect of over 35% in size
# Procedure, shortened: as §1
# [12] = Quantitative High-Throughput drug screen in 47 multiple myeloma cell lines against the NCATS MIPE library collection: PCM6_Riken cell viability assay (AID 1919870); note: potency is the fitted concentration of half-maximal effect; nearly all actives have a fitted effect of over 30% in size
# Procedure, shortened: as §1
# [13] = Quantitative High-Throughput drug screen in 47 multiple myeloma cell lines against the NCATS MIPE library collection: OPM2_DSMZ cell viability assay (AID 1919872); note: nearly all actives have a fitted effect of over 30% in size; note: potency is the fitted concentration of half-maximal effect
# Procedure, shortened: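 We plated 500 myeloma cells per well, pinned in MIPE 4.0 compounds, and incubated for 48 hours at 37C. ATP was then quantified with CellTiter-Glo, with DMSO and media-only wells defining 100% and 0%.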
# [14] = Quantitative High-Throughput drug screen in 47 multiple myeloma cell lines against the NCATS MIPE library collection: KMS11_JCRBsus cell viability assay (AID 1919873); note: nearly all actives have a fitted effect of over 50% in size; note: potency is the fitted concentration of half-maximal effect
# Procedure, shortened: as §1
# [15] = qHTS drug screen for cell cycle checkpoint inhibitors in PARPi-resistant BRCA-mutant ovarian cancer cell lines. (AID 1963452; calls by dose curve); details: PEO1/OlaR viability, CellTiter-Glo luminescence, 96 h, stronger effect = lower value
# Procedure, shortened: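 PEO1, PEO4 and PEO1/OlaR ovarian cancer cells, 600 per well, exposed 96 h at 37C to a dilution series. Viability read by CellTiter-Glo luminescence, normalized to DMSO and empty wells; activity summarized as Z-AUC.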
# [16] = Quantitative High-Throughput drug screen in 47 multiple myeloma cell lines against the NCATS MIPE library collection: RPMI8226_ATCC cell viability assay (AID 1919871); note: potency is the fitted concentration of half-maximal effect; nearly all actives have a fitted effect of over 30% in size
# Procedure, shortened: as §1
# [17] = Quantitative High-Throughput drug screen in 47 multiple myeloma cell lines against the NCATS MIPE library collection: KMS28BM_JCRB cell viability assay (AID 1919874); note: nearly all actives have a fitted effect of over 35% in size; note: potency is the fitted concentration of half-maximal effect
# Procedure, shortened: as §1
# [18] = Quantitative High-Throughput drug screen in 47 multiple myeloma cell lines against the NCATS MIPE library collection: UTMC2_PLB cell viability assay (AID 1919868); details: CellTiter-Glo ATP luminescence, 48 h; viability (% of DMSO control): at 45.8 µM (top of the series) unless noted; note: potency is the fitted concentration of half-maximal effect; nearly all actives have a fitted effect of over 55% in size
# Procedure, shortened: as §1
# [19] = Quantitative High-Throughput drug screen in 47 multiple myeloma cell lines against the NCATS MIPE library collection: SKMM1_PLB cell viability assay (AID 1919863); details: SKMM1 myeloma viability, CellTiter-Glo ATP, 48 h; viability: stronger effect = lower value
# Procedure, shortened: as §1
# [20] = measured here: PEO1 parental Z-AUC
structure (smiles),measurement,setting,value
CCN(CC)CCCCNc1ncc2cc(-c3cc(OC)cc(OC)c3)c(NC(=O)NC(C)(C)C)nc2n1,Potency,[1],6.62 µM (active)
same,Potency,[2],14.8 µM (active)
same,Potency,[3],33.2 µM (active)
same,Potency,[4],18.7 µM (active)
same,Potency,[5],16.6 µM (active)
same,Potency,[6],14.8 µM (active)
same,Potency,[7],18.7 µM (active)
same,Potency,[8],5.9 µM (active)
same,Potency,[9],8.33 µM (active)
same,Potency,[10],10.5 µM (active)
same,Potency,[11],20.9 µM (active)
same,Potency,[12],5.26 µM (active)
same,Potency,[13],20.9 µM (active)
same,Potency,[14],23.5 µM (active)
same,Z-AUC,[15],-1.19 (inactive)
same,Z-AUC,[15]; [20],1.07
same,Z-AUC,[15]; measured here: PEO4 Z-AUC,0.00955
CC1(O)CC(c2nc(-c3ccc4ccc(-c5ccccc5)nc4c3)c3c(N)nccn23)C1 (configuration not stated),Potency,[1],0.264 µM (active)
same,Potency,[2],0.662 µM (active)
same,Potency,[3],0.59 µM (active)
same,Potency,[4],0.209 µM (active)
same,Potency,[5],0.235 µM (active)
same,Potency,[6],18.7 µM (active)
same,Potency,[8],5.26 µM (active)
same,Potency,[9],5.9 µM (active)
same,Potency,[10],0.166 µM (active)
same,Potency,[11],1.66 µM (active)
same,Potency,[12],14.8 µM (active)
same,Potency,[16],0.235 µM (active)
same,Potency,[13],18.7 µM (active)
same,Potency,[14],0.187 µM (active)
same,Potency,[17],0.148 µM (active)
same,Z-AUC,[15],-2.04 (inactive)
same,Z-AUC,[15]; [20],-0.993
same,Z-AUC,[15]; measured here: PEO4 Z-AUC,-1.72
CNC(=O)c1ccc(N2C(=S)N(c3cnc(C#N)c(C(F)(F)F)c3)C(=O)C23CCC3)cc1F,Potency,[1],26.4 µM (active)
same,Potency,[2],7.43 µM (active)
same,Potency,[3],inactive
same,Potency,[4],0.526 µM (active)
same,Potency,[5],0.118 µM (active)
same,Potency,[7],0.662 µM (active)
same,Potency,[8],0.0935 µM (active)
same,Potency,[9],0.264 µM (active)
same,Potency,[10],1.05 µM (active)
same,Potency,[18],3.32 µM (active)
same,Potency,[11],1.05 µM (active)
same,Potency,[12],0.833 µM (active)
same,Potency,[13],inactive
same,Potency,[14],inactive
same,Potency,[17],inactive
same,Z-AUC,[15],0.293 (inactive)
same,Z-AUC,[15]; [20],-0.208
same,Z-AUC,[15]; measured here: PEO4 Z-AUC,0.0749
CC(C)(C)OC(=O)Nc1ccc(-c2cc(C(=O)NCCCCCCC(=O)NO)no2)cc1,Potency,[1],2.35 µM (active)
same,Potency,[2],0.469 µM (active)
same,Potency,[3],2.35 µM (active)
same,Potency,[4],1.32 µM (active)
same,Potency,[5],1.87 µM (active)
same,Potency,[6],1.87 µM (active)
same,Potency,[8],3.72 µM (active)
same,Potency,[9],1.87 µM (active)
same,Potency,[10],0.833 µM (active)
same,Potency,[18],0.59 µM (active)
same,Potency,[11],2.64 µM (active)
same,Potency,[12],1.87 µM (active)
same,Potency,[16],3.32 µM (active)
same,Potency,[13],2.64 µM (active)
same,Potency,[14],1.48 µM (active)
same,Potency,[17],1.05 µM (active)
same,Z-AUC,[15],-0.0304 (inactive)
same,Z-AUC,[15]; [20],0.0473
same,Z-AUC,[15]; measured here: PEO4 Z-AUC,0.196
O=C(C=Cc1cccc(S(=O)(=O)Nc2ccccc2)c1)NO,Potency,[1],3.82 µM (active)
same,Potency,[2],0.855 µM (active)
same,Potency,[3],1.36 µM (active)
same,Potency,[4],2.15 µM (active)
same,Potency,[5],1.21 µM (active)
same,Potency,[19],4.29 µM (active)
same,Potency,[7],2.7 µM (active)
same,Potency,[8],4.81 µM (active)
same,Potency,[9],2.41 µM (active)
same,Potency,[10],0.855 µM (active)
same,Potency,[18],1.08 µM (active)
same,Potency,[11],3.82 µM (active)
same,Potency,[12],2.41 µM (active)
same,Potency,[16],3.4 µM (active)
same,Potency,[13],3.82 µM (active)
same,Potency,[17],1.36 µM (active)
C=C1C(=CC=C2CCCC3(C)[C@@H]([C@H](C)C=CC=CC(O)(CC)CC)CC[C@@H]23)C[C@@H](O)C[C@@H]1O (some centres not stated),Potency,[1],26.4 µM (active)
same,Potency,[2],23.5 µM (active)
same,Potency,[3],20.9 µM (active)
same,Potency,[4],29.6 µM (active)
same,Potency,[5],10.5 µM (active)
same,Potency,[6],18.7 µM (active)
same,Potency,[7],23.5 µM (active)
same,Potency,[8],18.7 µM (active)
same,Potency,[9],20.9 µM (active)
same,Potency,[10],10.5 µM (active)
same,Potency,[11],23.5 µM (active)
same,Potency,[12],33.2 µM (active)
same,Potency,[16],26.4 µM (active)
same,Potency,[14],23.5 µM (active)
O=C(O)c1ccc2cc(-c3ccc(O)c(C45CC6CC(CC(C6)C4)C5)c3)ccc2c1,Potency,[1],3.32 µM (active)
same,Potency,[2],0.833 µM (active)
same,Potency,[3],13.2 µM (active)
same,Potency,[4],0.105 µM (active)
same,Potency,[5],2.96 µM (active)
same,Potency,[19],4.18 µM (active)
same,Potency,[8],0.132 µM (active)
same,Potency,[9],0.526 µM (active)
same,Potency,[10],13.2 µM (active)
same,Potency,[18],0.264 µM (active)
same,Potency,[11],1.48 µM (active)
same,Potency,[12],16.6 µM (active)
same,Potency,[16],11.8 µM (active)
same,Potency,[13],23.5 µM (active)
same,Potency,[14],1.48 µM (active)
same,Potency,[17],1.32 µM (active)
same,Z-AUC,[15],-0.815 (inactive)
same,Z-AUC,[15]; [20],-1.55
same,Z-AUC,[15]; measured here: PEO4 Z-AUC,-1.16
O=C(CCCCCCNC(=O)c1cnc(N(c2ccccc2)c2ccccc2)nc1)NO,Potency,[1],7.43 µM (active)
same,Potency,[2],4.69 µM (active)
same,Potency,[3],5.9 µM (active)
same,Potency,[4],13.2 µM (active)
same,Potency,[5],4.69 µM (active)
same,Potency,[6],6.62 µM (active)
same,Potency,[7],9.35 µM (active)
same,Potency,[8],14.8 µM (active)
same,Potency,[9],9.35 µM (active)
same,Potency,[10],2.35 µM (active)
same,Potency,[11],9.35 µM (active)
same,Potency,[16],14.8 µM (active)
same,Potency,[13],10.5 µM (active)
same,Potency,[17],4.18 µM (active)
same,Z-AUC,[15],0.809 (inactive)
same,Z-AUC,[15]; [20],0.473
same,Z-AUC,[15]; measured here: PEO4 Z-AUC,0.434
CNC(=O)c1cc(Oc2ccc(NC(=O)Nc3cc(C(C)(C)C)nn3-c3ccc4ncccc4c3)c(F)c2)ccn1,Potency,[1],9.35 µM (active)
same,Potency,[2],18.7 µM (active)
same,Potency,[3],7.43 µM (active)
same,Potency,[4],6.62 µM (active)
same,Potency,[5],6.62 µM (active)
same,Potency,[19],14.8 µM (active)
same,Potency,[7],13.2 µM (active)
same,Potency,[8],7.43 µM (active)
same,Potency,[9],7.43 µM (active)
same,Potency,[10],4.69 µM (active)
same,Potency,[18],4.18 µM (active)
same,Potency,[11],5.26 µM (active)
same,Potency,[12],2.64 µM (active)
same,Potency,[16],16.6 µM (active)
same,Potency,[13],18.7 µM (active)
same,Potency,[17],9.35 µM (active)
same,Z-AUC,[15],0.924 (inactive)
same,Z-AUC,[15]; [20],1.09
same,Z-AUC,[15]; measured here: PEO4 Z-AUC,1.19
